Experiment [1] concerns Human papillomavirus type 1a protein E7 (residues 44-93). As to the kind of experiment: small molecules binding HPV E7 44-93 – biochemical, small-molecule microarray, residues 44-93, 635 nm fluorescence, primary screen (AID 1108).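 Note: E7 fragment applied at 1 µg/mL in TBST for 1 h at 4 C; score combines spot fluorescence with its signal to noise ratio.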 To be noted: fluorescence 635 nm, higher = more signal.
Experiment [2] is described as follows: hepatitis C replication reporter changes, two-sided – Huh7 cells, luciferase reporter, HCV replication inhibitor project, primary screen (AID 1109).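 Note: huh7 hepatoma cells harbouring a luciferase neomycin HCV replicon reporter; luciferase luminescence as measure of HCV replicon replication; test concentration not given here.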 To be noted: Huh7 HCV replicon luciferase reporter, 48 h; higher = more signal. (In general: In a reporter assay the amount or activity of a reporter protein is the signal.)
For experiment [3], the target named is Left-right determination factor 2 (Homo sapiens) (UniProt O00292). As to the kind of experiment: small molecules binding LEFTY2 protein – biochemical, small-molecule microarray, 635 nm fluorescence scan, primary screen (AID 1110). To be noted: higher = more signal.
Chain of Left-right determination factor 2 (Homo sapiens) (O00292 whole entry, looked up): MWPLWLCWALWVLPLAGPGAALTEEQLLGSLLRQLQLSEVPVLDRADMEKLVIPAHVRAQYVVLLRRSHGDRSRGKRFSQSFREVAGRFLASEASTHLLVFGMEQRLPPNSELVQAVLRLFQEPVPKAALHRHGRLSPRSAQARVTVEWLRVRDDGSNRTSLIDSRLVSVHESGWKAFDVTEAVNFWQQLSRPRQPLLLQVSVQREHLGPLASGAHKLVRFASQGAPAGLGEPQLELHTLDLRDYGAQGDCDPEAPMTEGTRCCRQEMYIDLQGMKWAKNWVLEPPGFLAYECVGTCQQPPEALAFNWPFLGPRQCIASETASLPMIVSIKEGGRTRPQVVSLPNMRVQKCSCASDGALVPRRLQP
Experiment [4] has as its target Calmodulin-1 (Homo sapiens) (UniProt P0DP23). As to the kind of experiment: small molecules binding calmodulin-1 with EGTA – biochemical, small-molecule microarray, Cy5-labelled CALM1, profiling panel (AID 1111).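 Note: labelled calmodulin applied in Tris saline Tween buffer holding calcium plus EGTA and DTT.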 As to conditions: Cy5-CALM1 binding fluorescence, higher = more signal.
For experiment [5] the target is unchanged. As to the kind of experiment: small molecules binding Ca-loaded calmodulin-1 – biochemical, small-molecule microarray, Cy5-labelled CALM1, plus calcium, artefact control for SMM control-protein annotation, profiling panel (AID 1112).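 Note: score merges spot fluorescence with signal to noise from triplicate slides.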 As to conditions: Cy5-CALM1 binding fluorescence, higher = more signal.
Experiment [6] in a line: probe aWnt5a binding to arrayed compounds – biochemical, biotinylated probe, 635/667 nm fluorescence, primary screen (AID 1113).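 Note: score merges 667 nm fluorescence intensity with signal-to-noise per printed feature.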 As to conditions: small-molecule microarray, higher = more signal.
The nature of experiment [7]: probe aShh binding to arrayed compounds – biochemical, biotinylated probe, 635/667 nm fluorescence, primary screen (AID 1114).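 Note: probe is biotin-labelled aShh protein from a stem cell growth factor screen; measures binding of labelled protein to compounds printed on the slide; score merges feature fluorescence at 667 nm with signal-to-noise.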 To be noted: small-molecule microarray, higher = more signal.
Experiment [8] can be described thus: probe aNog binding to arrayed compounds – biochemical, biotinylated probe, 635/667 nm fluorescence, primary screen (AID 1115).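 Note: probe is biotinylated aNog protein used at 0.15 µg/mL for 1 h at 4 C; z-score combines 667 nm fluorescence of each spot with its signal to noise.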 As to conditions: small-molecule microarray, higher = more signal.
The target in experiment [9] is Torsin-1A-interacting protein 1 (Homo sapiens) (UniProt Q5JTV8). As to the kind of experiment: compound microarray binding of lysate hLAP1 – cell lysate, small-molecule microarray, COS7 lysate, 635/667 nm fluorescence, primary screen (AID 1116). As to conditions: 635 nm fluorescence, higher = more signal.
Chain of Torsin-1A-interacting protein 1 (Homo sapiens) (Q5JTV8 whole entry, looked up): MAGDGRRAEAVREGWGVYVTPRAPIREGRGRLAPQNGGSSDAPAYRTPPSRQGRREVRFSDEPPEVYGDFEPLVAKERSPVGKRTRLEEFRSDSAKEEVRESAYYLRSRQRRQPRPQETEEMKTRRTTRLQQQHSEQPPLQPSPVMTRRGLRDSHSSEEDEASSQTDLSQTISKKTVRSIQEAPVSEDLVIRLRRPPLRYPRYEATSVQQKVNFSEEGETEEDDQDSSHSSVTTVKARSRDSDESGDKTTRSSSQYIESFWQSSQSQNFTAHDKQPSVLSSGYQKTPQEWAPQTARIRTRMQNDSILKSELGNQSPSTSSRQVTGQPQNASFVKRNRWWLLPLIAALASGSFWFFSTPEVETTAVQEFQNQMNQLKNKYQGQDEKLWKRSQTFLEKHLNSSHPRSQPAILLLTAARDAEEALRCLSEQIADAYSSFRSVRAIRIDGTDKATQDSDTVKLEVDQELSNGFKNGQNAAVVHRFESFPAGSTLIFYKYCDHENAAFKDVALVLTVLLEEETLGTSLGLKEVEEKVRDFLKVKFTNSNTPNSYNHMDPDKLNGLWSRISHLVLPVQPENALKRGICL
Experiment [10] deals with Alpha-bungarotoxin (Bungarus multicinctus) (UniProt P60615). As to the kind of experiment: compounds binding labelled alpha-BTX control protein – biochemical, small-molecule microarray, Alexa647 label, 635/667 nm fluorescence, artefact control for SMM control protein annotation, profiling panel (AID 1117). As to conditions: alpha-BTX-A647 binding fluorescence, higher = more signal.
Chain of Alpha-bungarotoxin (Bungarus multicinctus) (P60615 whole entry, looked up): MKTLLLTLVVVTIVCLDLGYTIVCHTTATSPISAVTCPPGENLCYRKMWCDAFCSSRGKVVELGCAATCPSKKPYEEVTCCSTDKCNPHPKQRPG

For another experiment, the target named is Albumin (Bos taurus) (UniProt P02769). The experiment is described as follows: compounds binding labelled BSA control protein – biochemical, small-molecule microarray, Alexa647 label, 635/667 nm fluorescence, artefact control for SMM control protein annotation, profiling panel (AID 1118).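 Note: score merges 667 nm emission intensity and signal-to-noise per printed compound spot.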 As to conditions: BSA-A647 binding, fluorescence 635 nm, higher = more signal.
Chain of Albumin (Bos taurus) (P02769 whole entry, looked up): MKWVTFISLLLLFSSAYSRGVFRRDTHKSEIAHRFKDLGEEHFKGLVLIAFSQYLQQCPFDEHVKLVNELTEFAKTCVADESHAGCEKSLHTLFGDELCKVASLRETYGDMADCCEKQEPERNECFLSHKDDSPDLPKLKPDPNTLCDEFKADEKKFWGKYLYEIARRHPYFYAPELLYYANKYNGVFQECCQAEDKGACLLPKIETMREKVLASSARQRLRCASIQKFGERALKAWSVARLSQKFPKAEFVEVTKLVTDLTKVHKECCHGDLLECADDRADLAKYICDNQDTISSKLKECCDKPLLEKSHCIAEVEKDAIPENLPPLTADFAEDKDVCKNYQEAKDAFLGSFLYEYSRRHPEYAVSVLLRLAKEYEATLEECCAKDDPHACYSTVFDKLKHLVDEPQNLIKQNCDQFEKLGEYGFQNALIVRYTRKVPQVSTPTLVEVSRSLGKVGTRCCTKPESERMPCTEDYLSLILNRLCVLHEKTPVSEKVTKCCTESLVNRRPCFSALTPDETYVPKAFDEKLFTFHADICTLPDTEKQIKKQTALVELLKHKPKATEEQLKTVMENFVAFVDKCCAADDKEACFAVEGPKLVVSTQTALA

Experiment [11] can be described thus: probe aXIP binding to arrayed compounds – biochemical, NeuroSMM set, 635/667 nm fluorescence, primary screen (AID 1119).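 Note: probe is the protein aXip251-270 applied at 1 µg/mL to compound-printed slides; binding of probe to printed compounds measured as 667 nm fluorescence plus signal to noise.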 To be noted: small-molecule microarray, higher = more signal, called active from +8 up or from −8 down.
The nature of experiment [12]: probe aNOTCH3 binding on compound microarray – biochemical, small-molecule microarray, 635/667 nm fluorescence, primary screen (AID 1120).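 Note: probe is a biotin-tagged antibody raised against NOTCH3 rather than NOTCH3 protein; score merges spot fluorescence near 667 nm with spot signal to noise.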 To be noted: higher = more signal.
The nature of experiment [13]: probe aNOTCH2 binding on compound microarray – biochemical, small-molecule microarray, 635/667 nm fluorescence, primary screen (AID 1121).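 Note: score merges feature fluorescence read at 667 nm with its signal to noise.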 As to conditions: higher = more signal.
In experiment [14] the target is Carbonic anhydrase 2 (Homo sapiens) (UniProt P00918). As to the kind of experiment: compounds binding carbonic anhydrase 2 – biochemical, small-molecule microarray, Alexa647-labelled CAII, profiling panel (AID 1122). As to conditions: CAII-A647 binding fluorescence, higher = more signal.
The nature of experiment [15]: COS7 lysate on small-molecule microarray, probe aHis, 635 nm (AID 1123).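 Note: z-score combines 667nm fluorescence intensity with signal-to-noise per printed compound spot.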 To be noted: COS7 cell lysate, fluorescence, higher = more signal.
The nature of experiment [16]: probe aLAP1 signal on lysate-treated microarray – cell lysate, small-molecule microarray, COS7 lysate, primary screen (AID 1124).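 Note: lysate comes from COS7 cells expressing LAP1 and is applied at 0.3 µg/mL; score merges spot fluorescence near 667 nm with signal-to-noise over triplicate slides.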 To be noted: probe aLAP1, fluorescence, higher = more signal.
A further experiment has as its system Sam68 (KHDRBS1). As to the kind of experiment: compounds binding KHDRBS1 protein – biochemical, small-molecule microarray, 635 nm fluorescence, primary screen (AID 1125).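 Note: score merges 667 nm channel intensity with signal to noise over triplicate slides.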 To be noted: higher = more signal.
The test system of experiment [17] is Chordin-like protein 2 (CHRDL2). As to the kind of experiment: compounds binding chordin-like 2 – biochemical, small-molecule microarray, 635 nm fluorescence, primary screen (AID 1126).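 Note: printed compound slides probed with Chrdl2 protein at 4 µg/mL for 1 h at 4 C; score merges 667 nm emission intensity with signal to noise over three replicate slides.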 As to conditions: fluorescence 635 nm, higher = more signal.
For experiment [18], the target named is Concanavalin-A (Canavalia ensiformis) (UniProt P02866). The experiment is described as follows: compounds binding concanavalin A lectin – biochemical, small-molecule microarray, Alexa647 label, 635 nm, artefact control for SMM control protein annotation, primary screen (AID 1127).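 Note: z combines 667 nm emission intensity with signal-to-noise across three replicate slides.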 To be noted: ConA-A647 binding fluorescence, higher = more signal.
Chain of Concanavalin-A (Canavalia ensiformis) (P02866 whole entry, looked up): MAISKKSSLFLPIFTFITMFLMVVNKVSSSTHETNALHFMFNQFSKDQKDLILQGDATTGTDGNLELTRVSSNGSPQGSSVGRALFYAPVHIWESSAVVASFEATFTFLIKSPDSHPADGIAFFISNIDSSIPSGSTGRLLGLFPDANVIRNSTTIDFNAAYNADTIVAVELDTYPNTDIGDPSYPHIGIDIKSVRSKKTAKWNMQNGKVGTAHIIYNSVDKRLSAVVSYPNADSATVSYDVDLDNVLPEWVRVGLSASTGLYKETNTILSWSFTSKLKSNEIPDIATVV

The record followed here is PubChem BioAssay.

The source made the active and inactive calls.

`O=C1NC(=O)C2C1C=CC(C(O)c1cccc3ccccc13)N2Nc1ccccn1` (stereo not given): the composite z-score is 0.355 in experiment [1]; 0.326 in [3]; -0.168 in experiment [4]; -0.477 in [5]; -0.034 in experiment [6]; 0.401 in experiment [7]. In addition, the composite z-score in experiment [8] is 0.116; in [9] it was 0.594; in experiment [10], 0.307; with Albumin (Bos taurus), 0.421; in [12] it was 0.138; in experiment [13], -0.0966. Also, the composite z-score in experiment [14] is 0.553; in experiment [15], 0.296; in [16] it was 0.447; with Sam68 (KHDRBS1), 0.0488; in [17], 0.394; in experiment [18] it was 0.506. The z-score in [2] is 0.496. The composite Z-score in experiment [11] is 0.0886 (inactive).
Consider `C=CC[C@@]1(C(=O)N(C)C)N=C(c2ccc(OCCCO)cc2)O[C@@H]1c1ccccc1N=[N+]=[N-]`, for which the composite z-score was determined as 0.608 in [1]; 0.232 in experiment [3]; 2.66 in [4]; 1.03 in experiment [5]; 0.0597 in experiment [6]; 0.613 in experiment [7]. In addition, the composite z-score amounted to 2.21 in [8]; 2.7 in [9]; 2.95 in [10]; 0.757 with Albumin (Bos taurus); 0.37 in experiment [12]; 0.209 in [13]. For the same molecule, the composite z-score in [14] is 0.588; in experiment [15], 3.01; in experiment [16], 1.2; in the experiment on Sam68 (KHDRBS1), 1.3; in experiment [17], -0.344; in [18], 1.18. Further, the z-score in experiment [2] was -1.08. Further, the composite Z-score in [11] was 0.149 (inactive).
On to `COc1cc(OC)c(C(O)C2C=CC3C(=O)NC(=O)C3N2Nc2ccc(Cl)cc2Cl)cc1Br` (stereo not given), for which the composite z-score in experiment [1] was 1.09; in experiment [3] it was -0.75; in experiment [4] it was 2.09; in experiment [5], 0.436; in experiment [6], -0.0685; in [7] it was 0.0875. Besides, the composite z-score in experiment [8] was 1.61; in [9], 1.38; in [10], 1.27; with Albumin (Bos taurus), 1; in [12] it was 0.282; in experiment [13], 0.321. Also, the composite z-score in experiment [14] was 0.615; in experiment [15], 2.99; in experiment [16] it was 0.474; in the experiment with Sam68 (KHDRBS1), 1.22; in experiment [17], -1.09; in experiment [18], 0.468. For the same molecule, in experiment [2], the z-score is -1.66. For the same molecule, the composite Z-score in [11] is 2.76 (inactive).
For `COC(=O)[C@@]1(Cc2ccccc2)[C@H]2c3cc(C(=O)N4CCCC4)n(CC4CC4)c3C[C@H]2CN1C(=O)c1ccccc1`, the composite z-score in experiment [1] was 1.39; in experiment [3], 0.192; in experiment [4] it was 1.13; in experiment [5], 0.697; in experiment [6] it was 0.647; in [7], 0.834. Besides, the composite z-score in experiment [8] came out at 2.57; in experiment [9] it was 0.079; in [10] it was 0.615; in the experiment with Albumin (Bos taurus), 0.946; in [12], 1.13; in experiment [13], 0.389. For the same molecule, the composite z-score in [14] is 0.641; in experiment [15], 2.89; in [16] it was 0.114; with Sam68 (KHDRBS1), 1.3; in [17], -0.311; in experiment [18] it was 0.818. This molecule also gave a z-score in [2] of -2.17. The composite Z-score in experiment [11] is 1.02 (inactive).
Regarding `C=CC[C@]1(C(=O)N2CCCCC2)N=C(c2ccc(OCCCO)cc2)O[C@H]1c1ccccc1`, the composite z-score is 0.254 in experiment [1]; 0.32 in [3]; 0.0382 in experiment [4]; -0.0541 in [5]; 0.15 in [6]; -0.155 in experiment [7]. In addition, the composite z-score in experiment [8] is 2.28; in experiment [9], 1.55; in experiment [10], 0.741; with Albumin (Bos taurus), 0.579; in experiment [12], 0.748; in experiment [13], 0.429. The composite z-score in experiment [14] is 0.63; in experiment [15], 2.04; in [16], 0.488; in the experiment with Sam68 (KHDRBS1), 1.31; in experiment [17] it was 0.238; in experiment [18] it was 0.387. For the same molecule, the z-score in experiment [2] is -1.98. Besides, the composite Z-score in experiment [11] was 0.458 (inactive).
